# Screening data (PubChem)
# PfGluPho inh: PfG6PD (Plasmodium falciparum) enzyme inhibition; hit rate 0.78% among 350,000; AID 504690; inhibition, % at 20 µM; PfGluPho enzyme, NADPH resazurin-diaphorase fluorescence;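 active = inhibition reaching at least a set limit at 20 µM in the primary screen, cut at about 59% in these data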
# CR mimetic SO: lowers age-related superoxide in aged yeast cells | S. cerevisiae aged cells, superoxide DHE fluorescence; active compounds read low | superoxide response (% of plate mean), % at 10 µM | hit rate 0.18% among 330,000;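 active = superoxide response under a set limit, about three screen SD below normal, cut at about 65% in these data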;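 note: yeast aged for seven days with compound at 30 °C before DHE staining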
# APOBEC3G inh: APOBEC3G (human) deaminase inhibition. inhibition, % at 20 µM. recombinant A3G, ssDNA deamination FAM/TAMRA fluorescence. Q9HC16. hit rate 0.28% among 330,000;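 active = inhibition of at least 40% at 20 µM, with no more than 30% in the related APOBEC3A deaminase screen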
# Target sequence (Q9HC16 whole entry, looked up): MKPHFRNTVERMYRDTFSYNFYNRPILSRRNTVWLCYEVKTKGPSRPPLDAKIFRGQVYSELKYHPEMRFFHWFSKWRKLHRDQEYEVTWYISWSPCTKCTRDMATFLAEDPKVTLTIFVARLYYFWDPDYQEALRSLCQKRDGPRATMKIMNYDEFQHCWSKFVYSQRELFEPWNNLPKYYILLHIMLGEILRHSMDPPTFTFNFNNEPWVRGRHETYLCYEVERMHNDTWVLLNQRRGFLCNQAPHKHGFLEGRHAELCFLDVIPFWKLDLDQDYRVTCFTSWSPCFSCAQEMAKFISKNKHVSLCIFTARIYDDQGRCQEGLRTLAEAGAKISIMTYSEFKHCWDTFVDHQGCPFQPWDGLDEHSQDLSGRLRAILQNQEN
# APOBEC3A inh: blocks human APOBEC3A ssDNA deamination | hit rate 0.41% among 330,000 | recombinant A3A, FAM/TAMRA ssDNA deamination fluorescence | inhibition, % at 20 µM | AID 493011;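 active = at least 40% inhibition at 20 µM here, with at most 30% in a related deaminase screen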
# M18AAP inhibitor: blocks P. falciparum M18 aspartyl aminopeptidase | hit rate 1.2% among 290,000 | recombinant PfM18AAP, H-Glu-NHMec fluorogenic cleavage | inhibition, % at 7.35 µM;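 active = inhibition above the campaign mean inhibition over all tested compounds plus 3 SD, cut at about 28% in these data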
# APOBEC3G confirm: confirmation of human APOBEC3G DNA deaminase inhibitors | shares compounds with APOBEC3G inh | recombinant A3G ssDNA deaminase, UDG/FAM-TAMRA fluorescence | inhibition, % at 20 µM | hit rate 72% among 890 | AID 493152;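 active = inhibition reaching a set limit in any replicate at 20 µM, the limit being 80% of the first screen's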
# UDG ctr A3G: inhibits E. coli UDG, flagging false APOBEC3G inhibitors; shares compounds with APOBEC3G inh; UDG counterscreen, FAM/TAMRA oligo fluorescence; 710 tested, under 10 active; inhibition, % at 20 µM;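 active = compounds giving 40% or more inhibition at 20 µM in any one of the three replicates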;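 note: inhibitors lower the FAM signal released by uracil excision and alkaline cleavage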
# Target sequence (P12295 whole entry, looked up): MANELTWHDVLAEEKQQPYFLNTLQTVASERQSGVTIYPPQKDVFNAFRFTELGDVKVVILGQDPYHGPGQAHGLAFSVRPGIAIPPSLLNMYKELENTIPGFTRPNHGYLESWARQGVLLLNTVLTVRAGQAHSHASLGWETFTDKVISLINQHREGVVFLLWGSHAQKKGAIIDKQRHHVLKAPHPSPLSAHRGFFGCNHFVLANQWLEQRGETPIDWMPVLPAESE
# Hits are given with their value; - = inactive; . = not tested or not shown. The list is not random: actives were taken first. Their share in the collection is about 2.4%.
SMILES,PfGluPho inh,CR mimetic SO,APOBEC3G inh,APOBEC3A inh,M18AAP inhibitor,APOBEC3G confirm,UDG ctr A3G
Cc1nnc(NC(=O)c2ccc3ccccc3c2)s1,-,-,-,-,-,.,.
N#Cc1cc2c([nH]c1=S)CCCC2,-,-,67,-,-,78,-
C[C@H]1Oc2ccccc2C(=O)C1C(=O)c1ccccc1 (stereo partly specified),-,-,-,-,.,.,.
CCOC(=O)N1CCN(c2ccnc3cc(Cl)ccc23)CC1,-,-,58,-,-,-,-
Cc1cc(=S)[nH]c2c(C)cccc12,-,-,79,-,33,-,-
O=C(CN1CCCC1)OCCCc1ccccc1,-,-,-,-,-,.,.
Cc1[nH]c(=S)[nH]c(=O)c1Cc1c(O)ccc2ccccc12,-,.,.,.,.,.,.
O=C(NCCO)Nc1ccc2nsnc2c1,-,-,-,-,-,.,.
Cn1c(=O)c2[nH]c(Cc3cccc4ccccc34)nc2n(C)c1=O,-,.,.,.,.,.,.
C/C(=N\Nc1ccccc1C)c1cccnc1,-,-,61,-,-,-,-
Cc1ccc(/C=N/n2c(-c3ccco3)n[nH]c2=S)cc1,-,-,40,-,-,66,-
Cc1cc2nc(-c3ccccc3)cc(=O)n2[nH]1,-,-,-,-,-,.,.
CN1CCCCCC1=Nc1ccc([N+](=O)[O-])cc1,-,-,-,-,.,.,.
CC(C)c1nc2sc3c(c2c(=O)[nH]1)CC(C)(C)OC3,-,-,-,-,-,.,.
CC(C)(C)OC(=O)N[C@H](/C=C/c1ccccc1)C(=O)OC(C)(C)C,-,-,-,-,.,.,.
COc1ccc(OC)c2c1C(=O)c1ccccc1C2=O,-,-,56,-,-,-,-
NC(=O)Cn1c(=O)n(CCC(=O)Nc2ccc(F)cc2)c(=O)c2sccc21,-,-,-,-,-,.,.
CC(C)CC(=O)N[C@H](C(=O)N[C@H](C(=O)N[C@@H](CC(C)C)[C@@H](O)CC(=O)N[C@@H](C)C(=O)N[C@@H](CC(C)C)[C@@H](O)CC(=O)O)C(C)C)C(C)C,-,-,75,-,-,-,.
O=C(Nc1nc(-c2nc3ccccc3s2)cs1)C1CC1,-,-,43,-,-,-,.
CCOC(=O)CSc1nnc(NC(=O)c2ccc3c(c2)OCO3)s1,-,-,-,-,-,.,.
COc1ccc(Cc2nnc(N/N=C/c3ccc(O)cc3)[nH]c2=O)cc1OC,-,-,-,-,-,.,.
CCC(C)NC(=O)CC(C)C (stereo unspecified),-,-,-,-,-,.,.
CCC(=O)N1CCc2cc(S(=O)(=O)N3CCN(c4cc(Cl)ccc4C)CC3)ccc21,-,-,58,-,-,-,-
COCCCn1c(=NC(=O)c2ccccc2)c(C#N)cc2c(=O)n3cccc(C)c3nc21,-,-,46,-,-,-,-
S=c1[nH]nc(-c2ccco2)n1/N=C/c1c(Cl)cccc1Cl,-,-,43,-,-,71,-
SMILES,PfGluPho inh,CR mimetic SO,APOBEC3G inh,APOBEC3A inh,M18AAP inhibitor,APOBEC3G confirm,UDG ctr A3G
Cc1cccc(/C=N/n2c(-c3ccco3)n[nH]c2=S)c1,-,-,-,-,-,.,.
Cn1cc(C(=O)c2ccc(Cl)cc2Cl)cc1C(=O)N/N=C(\N)COc1cccc(C(F)(F)F)c1,-,-,-,-,-,.,.
S=c1[nH]nc(-c2ccco2)n1/N=C/c1ccccn1,.,-,59,-,-,83,-
C=CCn1c(-c2cc(OC)cc(OC)c2)n[nH]c1=S,-,-,43,-,-,82,-
CCOC(=O)c1ccc(-n2c(=S)sc3c(=O)[nH]c(C)nc32)cc1,66,-,56,-,-,40,-
Cc1ccc(S(=O)(=O)N2C[C@@H](C)[C@]3(C2)[C@H](O)[C@H](OC(=O)NC2CCCC2)C[C@H]2C(=O)N(c4ccccc4)C(=O)[C@H]23)cc1,-,.,.,.,.,.,.
Cc1ccsc1/C=N/n1c(-c2ccco2)n[nH]c1=S,-,-,42,-,-,77,-
CCCc1ccc(C2=Nn3c(nnc3C(C)C)SC2)cc1,60,-,50,-,-,-,-
CC(C)Cc1nnc(NC(=O)CCC(=O)N2CCN(Cc3ccc(Cl)cc3)CC2)s1,-,-,-,-,-,.,.
S=c1[nH]nc(-c2ccco2)n1/N=C/c1ccc(Cl)c(Cl)c1,-,-,44,-,-,-,-
COc1ccnc(N2CCN(c3cccc(C(F)(F)F)c3)CC2)c1C#N,-,-,47,-,-,-,.
O=C(CN1CCN(c2ccc(O)cc2)CC1)Nc1ccc(SC(F)F)cc1,-,-,43,-,28,-,.
CN(C)c1cc[n+](CC(=O)c2ccc(OC(F)F)cc2)cc1,-,-,-,-,-,.,.
CCOc1ccc(N=c2scc(-c3ccc(OC)cc3)n2CCO)cc1,-,-,-,-,-,.,.
CN(C)CC1CCCCC1OC(=O)c1ccc(S(=O)(=O)N(C)c2ccccc2)cc1 (stereo unspecified),-,-,-,-,-,.,.
COc1cccc2c1C(=O)c1ccc3ccccc3c1C2=O,-,-,65,-,-,22,-
COC(=O)c1ccc(Sc2ccc(C)cc2)c(N)c1,-,-,-,-,-,.,.
Cn1cccc1/C=N/n1c(-c2ccco2)n[nH]c1=S,-,-,44,-,-,80,-
Cn1c(=O)c2[nH]c(=S)n(Cc3ccccc3)c2n(C)c1=O,-,.,.,.,.,.,.
Cc1cc(NC(=O)Nc2ccccc2)n(C(C)(C)C)n1,-,-,61,-,-,-,.
C=CCn1c(-c2ccc3ncccc3c2)n[nH]c1=S,-,-,56,-,-,60,-
COc1ccccc1-c1noc(CCC(=O)Nc2cccnc2)n1,-,.,.,.,.,.,.
CCOC(=O)c1ccc(N2CCOCC2)c(NC(=O)c2ccc3c(c2)OCO3)c1,-,-,-,-,-,.,.
COc1cc(OC)nc(Oc2cc(/C=N/O)ccc2OC)n1,-,-,-,-,-,.,.
Cc1ccc(NC(=O)CSc2nc3[nH]ncc3c(=O)[nH]2)cc1,-,-,52,-,-,-,.
SMILES,PfGluPho inh,CR mimetic SO,APOBEC3G inh,APOBEC3A inh,M18AAP inhibitor,APOBEC3G confirm,UDG ctr A3G
O=C(CCn1c2c(c3ccccc31)CCCC2)NNC(=O)c1ccccc1C(=O)O,-,-,-,-,-,.,.
O=C(O)/C=C/c1ccc(-n2ccnc2)cc1,-,-,-,-,-,.,.
CC(=C/c1ccccc1)/C=N/n1c(-c2ccncc2)n[nH]c1=S,-,-,61,-,-,94,-
S=c1[nH]nc(-c2ccncc2)n1/N=C/C=C/c1ccco1,-,-,57,-,31,74,-
CCOC(=O)c1sc(=S)n(C)c1NC(=O)c1cccc(Br)c1,-,-,47,-,-,-,-
Cc1ccsc1/C=N/NC(=S)NCc1ccccc1,-,-,-,-,-,.,.
COc1ccc(NC(=O)CN2C(=O)/C(=C3\SC(=S)N(CCC(=O)O)C3=O)c3ccccc32)cc1,-,.,53,-,-,71,-
CC(/C=N/n1c(-c2ccncc2)n[nH]c1=S)=C\c1ccco1,-,-,66,-,-,90,-
